Source: PubChem BioAssay AID489008 (National Center for Advancing Translational Sciences (NCATS), 2010)
Records with an inconclusive call do not appear. Calls of active or inactive are those of the source. The call rests on the fitted dose curve; in most records, active means well fitted inhibition curve with a large enough effect; inconclusive means small, poorly fitted or top-dose-only effect; inactive means flat fitted curve, though single readings scatter.

biological target: Ferritin light chain (Equus caballus) (UniProt P02791); assay: Confirmation Assay for Identification of Novel General Anesthetics; details: apoferritin 1-aminoanthracene fluorescence displacement; further: nearly all actives have a fitted effect of over 40% in size
Sequence (P02791 2-175 limits assumed): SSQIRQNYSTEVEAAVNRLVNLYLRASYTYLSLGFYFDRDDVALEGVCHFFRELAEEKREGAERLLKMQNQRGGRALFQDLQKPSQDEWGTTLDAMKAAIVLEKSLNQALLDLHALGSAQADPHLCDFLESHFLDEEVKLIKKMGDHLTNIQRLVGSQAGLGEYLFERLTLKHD
Procedure, shortened: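 Horse apoferritin (10 uM) pre-loaded with 1-AMA (50% saturated, PBS) exposed to compounds 10 min at room temperature; loss of 1-AMA fluorescence (380/535 nm) scaled between free and bound ligand, curves fitted with Hill equation.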
Potency means the concentration at half of the fitted maximal effect.

Potency, active:
CCc1ccc(NC(=O)C2(C)Cc3ccccc3C(=O)O2)cc1 (centres undefined) 31.6 µM
O=C(NC1C2CC3CC(C2)CC1C3)c1ccc(Br)o1 (centres undefined) 11.2 µM
Cc1cc(C)n(-c2ccc(C(=O)NCc3ccc4c(c3)OCO4)cc2)n1 15.8 µM
C/C(=N\O)C(C)(C)Nc1ccc(Br)cc1 8.91 µM
O=C(Nc1cccc(Cl)c1)OCc1cnc(Cl)s1 31.6 µM
Cc1cc(C)n2nc(CC(=O)NC3CCCCCC3)nc2n1 8.91 µM
O=C(Nc1ccc(F)c(Cl)c1)N1CCCCCC1 7.94 µM
Nc1ccccc1Oc1ccc2ccccc2c1 11.2 µM
CC(Nc1ccccc1)c1cccnc1 (centres undefined) 15.8 µM
O=c1cc(C23CC4CC(CC(C4)C2)C3)[nH][nH]1 12.6 µM
CC(C)(C)c1ccc(OCCC(=O)NC2=NCCS2)cc1 20 µM
O=C(Cn1nc(-c2ccc(Cl)cc2)ccc1=O)NCC1CCCO1 (centres undefined) 14.1 µM
CC1CCCC(NC(=O)COC(=O)c2ccc(N(C)C)cc2)C1C (centres undefined) 7.08 µM
Cc1ccc(OCc2cc(C(=O)N3CCCCCCC3)no2)cc1C 22.4 µM
CC1Cc2ccccc2N1C(=O)CSC1=NCCS1 (centres undefined) 10 µM
O=C(NC1=NCCS1)C12CC3CC(CC(C3)C1)C2 15.8 µM
O=C(CCNc1cccc(Cl)c1)c1ccco1 31.6 µM
O=C(CSc1ccccn1)C12CC3CC(CC(C3)C1)C2 6.31 µM
CCCn1nnc(NC(=O)COc2ccc(C3CCCCC3)cc2)n1 12.6 µM
